Paper PMC11062922 (Nature Chemical Biology, 2023)

Each compound was assayed on STK10. Conditions: read-out: apparent Kd; compound concentrations:100 nM and 1000 nM (sheet 'Samples'); n = 1.
Set-up: species or system human, MV4-11 + K-562 + COLO205 + SK-N-BE2 + OVCAR-8
For `NCCNS(=O)(=O)c1ccc(-c2ccnc3[nH]ccc23)cc1` [GSK977617A], the potency estimated from few doses was 2.4 µM. For `O=C1NC(=O)C(N2CCc3ccccc32)=C1c1ccccc1Cl` [SB-373598], the potency estimated from few doses was 0.996 µM. `Cl.Cl.NCC(C(=O)Nc1cc(Br)c(-c2ccnc3[nH]ccc23)s1)c1ccccc1.NCC(C(=O)Nc1cc(Br)c(-c2ccnc3[nH]ccc23)s1)c1ccccc1` (centres unmarked) [GSK1269851A] gave a potency estimated from few doses of 2.03 µM. `CC(C)N1CCC(n2cnc(-c3ccc(F)cc3)c2-c2ccnc(N)n2)CC1` [SB-223132] gave a potency estimated from few doses of 2.02 µM. `Cc1cccc(-c2nc(Nc3ccncc3)c3sccc3n2)n1` [GW869641X] showed a potency estimated from few doses of 1.73 µM. `CNC(=O)c1ccccc1Nc1nc(Nc2ccc(N3CCOCC3)cc2)ncc1Cl.Cl` [GSK1576028A] showed a potency estimated from few doses of 0.681 µM. For `CN1C[C@@H]2Cn3c(c(C4=C(c5cn(C)c6ccccc56)C(=O)NC4=O)c4ccccc43)C[C@H]2C1.Cl` [RO0320234-001], the potency estimated from few doses was 2.02 µM.

These compounds were tested on TEC. Conditions: read-out: apparent Kd; compound concentrations:100 nM and 1000 nM (sheet 'Samples'); n = 1.
Set-up: species or system human, MV4-11 + K-562 + COLO205 + SK-N-BE2 + OVCAR-8
In the case of `O=C1NC(=O)C(N2CCc3ccccc32)=C1c1ccccc1Cl` [SB-373598], the potency estimated from few doses is reported as 0.904 µM. `CNC(=O)c1ccccc1Nc1nc(Nc2ccc(N3CCOCC3)cc2)ncc1Cl.Cl` [GSK1576028A] was tested, and the potency estimated from few doses was 0.0577 µM. `CN1C[C@@H]2Cn3c(c(C4=C(c5cn(C)c6ccccc56)C(=O)NC4=O)c4ccccc43)C[C@H]2C1.Cl` [RO0320234-001] gave a potency estimated from few doses of 1.19 µM.

These compounds were tested on TNK1. Conditions: read-out: apparent Kd; compound concentrations:100 nM and 1000 nM (sheet 'Samples'); n = 1.
Set-up: species or system human, MV4-11 + K-562 + COLO205 + SK-N-BE2 + OVCAR-8
With `NCCNS(=O)(=O)c1ccc(-c2ccnc3[nH]ccc23)cc1` [GSK977617A] the potency estimated from few doses was 0.181 µM. `O=C1NC(=O)C(N2CCc3ccccc32)=C1c1ccccc1Cl` [SB-373598] was tested, and the potency estimated from few doses was 0.0313 µM. `Cl.Cl.NCC(C(=O)Nc1cc(Br)c(-c2ccnc3[nH]ccc23)s1)c1ccccc1.NCC(C(=O)Nc1cc(Br)c(-c2ccnc3[nH]ccc23)s1)c1ccccc1` (centres unmarked) [GSK1269851A] showed a potency estimated from few doses of 0.0627 µM. `CNC(=O)c1ccccc1Nc1nc(Nc2ccc(N3CCOCC3)cc2)ncc1Cl.Cl` [GSK1576028A] gave a potency estimated from few doses of 0.00793 µM. `CN1C[C@@H]2Cn3c(c(C4=C(c5cn(C)c6ccccc56)C(=O)NC4=O)c4ccccc43)C[C@H]2C1.Cl` [RO0320234-001] showed a potency estimated from few doses of 0.00927 µM. `Cc1ccc2c(-c3ccncc3)c(-c3ccc(F)cc3)nn2c1.Cl` [GW461484A] showed a potency estimated from few doses of 0.28 µM.

Each compound was assayed on TNK2. Conditions: read-out: apparent Kd; compound concentrations:100 nM and 1000 nM (sheet 'Samples'); n = 1.
Set-up: species or system human, MV4-11 + K-562 + COLO205 + SK-N-BE2 + OVCAR-8
`NCCNS(=O)(=O)c1ccc(-c2ccnc3[nH]ccc23)cc1` [GSK977617A] showed a potency estimated from few doses of 0.233 µM. `O=C1NC(=O)C(N2CCc3ccccc32)=C1c1ccccc1Cl` [SB-373598] showed a potency estimated from few doses of 0.108 µM. For `Cl.Cl.NCC(C(=O)Nc1cc(Br)c(-c2ccnc3[nH]ccc23)s1)c1ccccc1.NCC(C(=O)Nc1cc(Br)c(-c2ccnc3[nH]ccc23)s1)c1ccccc1` (centres unmarked) [GSK1269851A], the potency estimated from few doses was 0.0466 µM. With `CC(C)N1CCC(n2cnc(-c3ccc(F)cc3)c2-c2ccnc(N)n2)CC1` [SB-223132] the potency estimated from few doses was 0.374 µM. `CNC(=O)c1ccccc1Nc1nc(Nc2ccc(N3CCOCC3)cc2)ncc1Cl.Cl` [GSK1576028A] gave a potency estimated from few doses of 0.731 µM. `CN1C[C@@H]2Cn3c(c(C4=C(c5cn(C)c6ccccc56)C(=O)NC4=O)c4ccccc43)C[C@H]2C1.Cl` [RO0320234-001] was tested, and the potency estimated from few doses was 0.0844 µM. Work on `Cc1ccc2c(-c3ccncc3)c(-c3ccc(F)cc3)nn2c1.Cl` [GW461484A] yielded a potency estimated from few doses of 0.328 µM.

What follows are compounds tested on ULK1. Conditions: read-out: apparent Kd; compound concentrations:100 nM and 1000 nM (sheet 'Samples'); n = 1.
Set-up: species or system human, MV4-11 + K-562 + COLO205 + SK-N-BE2 + OVCAR-8
With `NCCNS(=O)(=O)c1ccc(-c2ccnc3[nH]ccc23)cc1` [GSK977617A] the potency estimated from few doses was 0.718 µM. For `O=C1NC(=O)C(N2CCc3ccccc32)=C1c1ccccc1Cl` [SB-373598], the potency estimated from few doses was 0.305 µM. `Cl.Cl.NCC(C(=O)Nc1cc(Br)c(-c2ccnc3[nH]ccc23)s1)c1ccccc1.NCC(C(=O)Nc1cc(Br)c(-c2ccnc3[nH]ccc23)s1)c1ccccc1` (centres unmarked) [GSK1269851A] was tested, and the potency estimated from few doses was 0.705 µM. `CNC(=O)c1ccccc1Nc1nc(Nc2ccc(N3CCOCC3)cc2)ncc1Cl.Cl` [GSK1576028A] was tested, and the potency estimated from few doses was 1.42 µM. Work on `CN1C[C@@H]2Cn3c(c(C4=C(c5cn(C)c6ccccc56)C(=O)NC4=O)c4ccccc43)C[C@H]2C1.Cl` [RO0320234-001] yielded a potency estimated from few doses of 0.768 µM.

The compounds below were run on YES1. Conditions: read-out: apparent Kd; compound concentrations:100 nM and 1000 nM (sheet 'Samples'); n = 1.
Set-up: species or system human, MV4-11 + K-562 + COLO205 + SK-N-BE2 + OVCAR-8
`NCCNS(=O)(=O)c1ccc(-c2ccnc3[nH]ccc23)cc1` [GSK977617A] gave a potency estimated from few doses of 0.518 µM. Work on `O=C1NC(=O)C(N2CCc3ccccc32)=C1c1ccccc1Cl` [SB-373598] yielded a potency estimated from few doses of 0.128 µM. In the case of `Cl.Cl.NCC(C(=O)Nc1cc(Br)c(-c2ccnc3[nH]ccc23)s1)c1ccccc1.NCC(C(=O)Nc1cc(Br)c(-c2ccnc3[nH]ccc23)s1)c1ccccc1` (centres unmarked) [GSK1269851A], the potency estimated from few doses is reported as 0.378 µM. `CC(C)N1CCC(n2cnc(-c3ccc(F)cc3)c2-c2ccnc(N)n2)CC1` [SB-223132] showed a potency estimated from few doses of 0.758 µM. For `CNC(=O)c1ccccc1Nc1nc(Nc2ccc(N3CCOCC3)cc2)ncc1Cl.Cl` [GSK1576028A], the potency estimated from few doses was 0.322 µM. Work on `CN1C[C@@H]2Cn3c(c(C4=C(c5cn(C)c6ccccc56)C(=O)NC4=O)c4ccccc43)C[C@H]2C1.Cl` [RO0320234-001] yielded a potency estimated from few doses of 0.0978 µM. For `Cc1ccc2c(-c3ccncc3)c(-c3ccc(F)cc3)nn2c1.Cl` [GW461484A], the potency estimated from few doses was 0.556 µM.
